# Measured values published in PubChem BioAssay (NCI).
# This is part of a sample that, as a whole, favours compounds with a hit. Of some 83,000 tested, about 20% had one in any assay.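 Single-concentration screen, 48 h exposure, 96-well plates. Endpoint: percent growth. Below 10 = active.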 Values without a mark were called inactive. The source made the active and inactive calls.
# Assays:
# Assay in all cases: NCI-60 one-dose screen, 48 h (100 = growth as untreated, 0 = no growth, -100 = all killed)
# Details in all cases: 10 µM unless noted
# NCI-H23 lung = test system: NCI-H23 lung
# NCI-H226 lung = test system: NCI-H226 lung
# NCI-H322M lung = test system: NCI-H322M lung
# HOP-62 NSCLC = test system: HOP-62 NSCLC
# NCI-H460 lung = test system: NCI-H460 lung
# HOP-92 NSCLC = test system: HOP-92 NSCLC
# NCI-H522 lung = test system: NCI-H522 lung
# A549/ATCC NSCLC = test system: A549/ATCC NSCLC
# 786-0 renal = test system: 786-0 renal
# DU-145 prostate = test system: DU-145 prostate
# K-562 leukemia = test system: K-562 leukemia
# MALME-3M melanoma = test system: MALME-3M melanoma
# MDA-MB-231 breast = test system: MDA-MB-231 breast
# RXF 393 renal = test system: RXF 393 renal
# SF-268 CNS = test system: SF-268 CNS
# SF-295 CNS = test system: SF-295 CNS
# SF-539 CNS = test system: SF-539 CNS
# UACC-257 melanoma = test system: UACC-257 melanoma
# M14 melanoma = test system: M14 melanoma
Structure (SMILES),growth (NCI-H23 lung),growth (NCI-H226 lung),growth (NCI-H322M lung),growth (HOP-62 NSCLC),growth (NCI-H460 lung),growth (HOP-92 NSCLC),growth (NCI-H522 lung),growth (A549/ATCC NSCLC),growth (786-0 renal),growth (DU-145 prostate),growth (K-562 leukemia),growth (MALME-3M melanoma),growth (MDA-MB-231 breast),growth (RXF 393 renal),growth (SF-268 CNS),growth (SF-295 CNS),growth (SF-539 CNS),growth (UACC-257 melanoma),growth (M14 melanoma)
COc1ccc(/C(C)=N/NS(=O)(=O)c2ccc(C)cc2)cc1OC,105%,106%,120%,117%,97.8%,69%,117%,102%,102%,118%,111%,121%,113%,115%,106%,98.9%,103%,104%,117%
Cc1ccc(S(=O)(=O)Nc2sccc2-c2nc(-c3ccccc3)no2)cc1,87.5%,87.9%,82.1%,77.8%,92.3%,88.8%,81.2%,90.3%,94.5%,105%,103%,94.4%,101%,96.1%,92.4%,99.3%,95%,89.3%,87.1%
O=S(=O)(NCCNc1cc(-c2c(-c3cccc(O)c3)nc3sccn23)ccn1)c1ccc(Cl)cc1,79.1%,62.4%,86%,103%,58.3%,74.7%,66.1%,57.6%,62.1%,67.8%,42.5%,94%,80.6%,71.7%,47.9%,85%,91.8%,95.2%,68.2%
CC(C)(C)OC(=O)N1Cc2cc3ccccc3nc2C1CO (centres undefined),85.9%,92.1%,104%,102%,107%,96.7%,110%,95.6%,95.8%,98.6%,133%,120%,96.6%,66.5%,102%,92.8%,95.7%,19.1%,98.7%
N#C/C(=C\c1ccc(Br)cc1)n1nnc2ccccc21,13.5%,-23.9% (active),-12.2% (active),17.9%,-23.2% (active),-15% (active),-6.64% (active),18.1%,5.88% (active),14.5%,14.5%,24.1%,0.304% (active),-15.4% (active),23.9%,16.1%,-3.55% (active),13.4%,10.7%
CN1C[C@@H](c2ccc(Cl)cc2)[C@]2(NC(=S)N(c3ccccc3)C2=O)[C@@]12C(=O)NC1C=CC(Br)=C[C@H]12 (some centres undefined),76.1%,66%,77.4%,79.5%,65.5%,19.7%,49.3%,56.9%,54.3%,85%,34.8%,108%,60.8%,68.4%,58.1%,80.6%,84.8%,71.4%,39.4%
CCCc1nc2ccccn2c1Nc1ccc(C(=O)NO)cc1,61.4%,92.6%,97.4%,90.4%,85.9%,103%,64.9%,97.1%,95.5%,88.3%,89.5%,86.7%,111%,96%,94.2%,93.8%,99.3%,76.1%,89.6%
CCc1nc2ccccc2[nH]1,104%,99.7%,110%,105%,102%,99.7%,103%,107%,112%,125%,102%,122%,103%,113%,103%,119%,104%,102%,99.8%
N[C@@H]1CCC[C@H]1NCCCCN1C(=O)c2cccc3cccc(c23)C1=O,80.4%,91.9%,64.4%,81.9%,59.8%,48%,65.8%,67.4%,58%,59.8%,60.4%,116%,58.2%,72.8%,52.6%,84.4%,7.65% (active),100%,64%
C=C(C)[C@@H]1CC[C@]2(CO)CC[C@]3(C)[C@H](CC[C@@H]4[C@@]5(C)C=C(C#N)C(=O)C(C)(C)[C@@H]5CC[C@]43C)[C@@H]12,16.6%,25.6%,21.4%,23.2%,-7.1% (active),8.38% (active),24.1%,12.6%,14.8%,18.9%,7.75% (active),32.9%,15.9%,-61.2% (active),25.4%,-2.71% (active),20.5%,4.1% (active),15.8%
CCN(CC)CC(=O)Nc1cccc(C(=O)OC(C)C)c1,92.1%,96.5%,96.8%,92.2%,112%,82%,66.3%,93.7%,79.8%,109%,102%,99.5%,112%,112%,105%,95%,100%,106%,79.6%
COc1cccc(CCC2CCCN(c3cc(C)nc(N)n3)C2)c1 (centres undefined),22.1%,55.9%,40%,59.4%,14.3%,23%,2.3% (active),29.1%,19%,25.9%,10.9%,55.2%,22.7%,22.3%,42.6%,14.7%,10.1%,44.5%,6.51% (active)
CC(C)(C)N1CC(OC(N)=O)C1,91.2%,98.2%,98.6%,100%,113%,96.2%,114%,71.8%,96.4%,109%,130%,106%,97.7%,29.1%,109%,113%,98%,4.43% (active),97.6%
N#Cc1c(NC(=O)c2cccc(C(F)(F)F)c2)sc2c1CCC(=O)C2,0.847% (active),13.6%,66.1%,4.66% (active),3.47% (active),-28.5% (active),-15.2% (active),14.6%,13.1%,24%,6.88% (active),-64.9% (active),-54.3% (active),-23.5% (active),1.68% (active),-6.4% (active),-57.8% (active),-3.73% (active),-68.2% (active)
CCOc1ccc2nc(-c3cccc(OCC(=O)NC(C)C)c3)nc(Nc3ccc(-c4cn[nH]c4)cc3)c2c1,11.3%,38.8%,-8.36% (active),-36.3% (active),-37.9% (active),-27.9% (active),-25.3% (active),-34.9% (active),-12.5% (active),4.3% (active),-17.1% (active),-66% (active),2.7% (active),-43.7% (active),12.6%,-47.4% (active),-79.6% (active),-53.7% (active),11.6%
C=C(C)[C@@H]1CC[C@]2(C(=O)NCC(=O)O)CC[C@]3(C)[C@H](CC[C@@H]4[C@@]5(C)Cc6c([nH]c7ccccc67)C(C)(C)[C@@H]5CC[C@]43C)[C@@H]12,73.5%,87.8%,85.5%,58.5%,88.5%,81%,41.9%,67.1%,84.4%,93.5%,72.4%,107%,92%,91.2%,76.1%,56.2%,56.3%,87.1%,86.9%
